# Measured values taken from ChEMBL document CHEMBL4513216, “Probing the Open Global Health Chemical Diversity Library for Multistage-Active Starting Points for Next-Generation Antimalarials” (ACS Infect Dis, 2020).
# About 8,600 (12%) of roughly 69,000 compounds showed an effect of 50% or more. Many of the other results were omitted from the sample, so strong results are more common in it than they were.
# System: Plasmodium berghei
# Test: Screen against P. berghei liver stage (PbLuc), transformed with Luciferase, at 10uM
# Format: functional, HepG2
# Details: tested at 10 uM
row,Compound,INHIBITION
1,CNc1cncc(C2CCCN2Cc2ccccn2)n1 (centres undefined),35.8%
2,CCc1ccc(C2CC(=O)Nc3cc(NS(C)(=O)=O)ccc32)o1 (centres undefined),85.3%
3,Cc1ccc2oc(SCC(N)=O)nc2n1,18.4%
4,COCC(=O)N1C[C@@H](O)[C@H](N2CCN(c3ccccc3)CC2)C1,12.39%
5,Cn1cc(CN2C[C@H]3CCN(C(=O)c4cscn4)C[C@H]3C2)cn1,43.9%
6,CC(C)n1nc(CN2CCOCC2)c2c1CN(Cc1ccsc1)C2,-18.2%
7,COCCCN1C(=O)CC[C@H]2CN(c3cnc4ccccc4n3)CC[C@H]21,28.5%
8,Cc1nc(C)n(CC2CCCCN2CC(=O)Nc2cc(C)on2)n1 (centres undefined),15.5%
9,Cc1occc1CNC(=O)N1CCC(Cc2cnn(C)c2)C1 (centres undefined),-24.15%
10,COCC(NC(=O)c1cn(-c2cccc(Cl)c2F)nn1)C1CC1 (centres undefined),51.2%
11,COc1ccc2c(c1)OCC(CNC(=O)c1cnc(O)cn1)C2 (centres undefined),12.9%
12,Cc1cn(-c2ccccc2)nc1NS(=O)(=O)c1ccc(C(=O)O)cc1,20.9%
13,COc1c(F)cc(-c2cn(CCn3c(C)cc(C)nc3=O)nn2)cc1Cl,-4.68%
14,O=c1[nH]cnc2c1CCN(S(=O)(=O)c1ccc(Cl)cc1)C2,36.2%
15,Nc1nc(CN2CCCC2Cn2cncn2)nc2ccccc12 (centres undefined),-26.22%
16,CC(=O)N1CCC(c2cnc(-c3c(C)n[nH]c3C)cn2)CC1,49.6%
17,Cn1c(=O)oc2ccc(S(=O)(=O)N3CCC(c4ccccc4)C3)cc21 (centres undefined),-5.26%
18,CCn1ncc(CN(C)C(=O)c2ccn(C)n2)c1C,30%
19,Cn1ncc2ccc(C3CCCN(C(=O)Cc4cccs4)C3)nc21 (centres undefined),58.5%
20,COc1cc(N2C[C@H]3OCC[C@H]3[C@H](C(=O)N3CCCC3)C2)ncn1,30.3%
21,COCCCNC(=O)NCc1ccc(C)cc1,48.8%
22,CCCn1nnnc1CN1Cc2ccccc2CC1c1nnc(C)o1 (centres undefined),-25.6%

row,Compound,INHIBITION
1,O=C(Nc1cccnc1-n1cc(Cl)cn1)C1CC1,41.5%
2,CN(C)[C@@H]1CCN(C(=O)c2cccn2C)[C@H]1Cc1cnn(C)c1,57.9%
3,CNC(=O)c1ccc(C(=O)N2CCCC2c2cnn(C)c2)cn1 (centres undefined),59.4%
4,CN(Cc1cncnc1)[C@H]1CN(C(=O)c2ccco2)[C@@H]2CCCO[C@@H]21,-35.8%
5,CC(=O)Nc1ccc(-c2ccccc2CCN)cc1,-2.43%
6,CCC(C)(CC(=O)OC)NCc1nc(C)no1 (centres undefined),-50.8%
7,O=C(CCn1cccn1)N1CC[C@@H](c2ccc3ccccc3c2)[C@H](O)C1,-28.9%
8,COc1cccc(C(=O)NCCCN2CCc3ccccc3C2)c1OC,25.3%
9,CC(C)NC(=O)NC[C@H]1OC[C@@H](NCc2ccccc2F)[C@@H]1O,58.5%
10,O=C(CCc1ccc(Cl)s1)N1CCC(N2CCNC2=O)CC1,60.9%
11,CN(C)S(=O)(=O)N1CCC(c2ccnc(Nc3ccccn3)n2)C1 (centres undefined),29.5%
12,COc1ccc2c(c1)NC(C1CCNCC1)NS2(=O)=O (centres undefined),19.3%
13,c1ccc2oc(CCCN3CCCC(Cn4cncn4)C3)nc2c1 (centres undefined),45.7%
14,COc1ccc(CNC(=O)N(C)CC(C)(C)O)cc1OC,46.6%
15,Cc1nc(CN(C)C2CCCN(Cc3noc(C4CC4)n3)C2)oc1C (centres undefined),40.2%
16,CCOC(=O)c1sc(NC(=O)C(C)C)c(C#N)c1C,38%
17,CS(=O)(=O)Cc1noc(CN2CCN(c3ccccc3Cl)CC2)n1,45.7%
18,CCS(=O)(=O)N1Cc2nnn(C)c2C(COCCN(C)C)C1 (centres undefined),48.2%
19,CN1C[C@H]2CNC[C@@]2(C(=O)NC2CCN(c3ncccc3C#N)CC2)C1,36.6%
20,CCN(Cc1ccncc1)CC1(O)CCN(C(=O)c2cccc(C)c2)C1 (centres undefined),-9.32%
21,O=C(O)[C@@H]1CN(C(=O)CSCC2CC2)C[C@H]1c1ccncc1,-8.7%
22,COc1ccc(-c2noc(CN3CC(n4cccn4)C3)n2)c(OC)c1,-18%

row,Compound,INHIBITION
1,CCC1=NN2C(=N)C(=Cc3cccn3-c3ccc(Br)cc3)C(=O)N=C2S1,65.4%
2,O=C(NCc1ccc(CN2CCCC2)cc1)NC1(CO)CCCC1,62.8%
3,CC1CCN(c2nc3cn(-c4ccccc4)c(=O)c-3c[nH]2)CC1,-21.5%
4,Cc1nc(C(=O)N2CCOCC2)cc(N2CCC(C(N)=O)CC2)n1,56.1%
5,O=C(c1cccc(S(=O)(=O)NC[C@@H]2C[C@H](F)CN2)c1)N1CCCCC1,46.1%
6,Cc1nc(C2CCN(C(=O)COC(C)C)CC2)cc(N2CCOCC2)n1,3.96%
7,Cc1cc(C(=O)N2CCC[C@]3(C[C@H](OCC4CC4)CO3)C2)no1,17.1%
8,O=C(CC1CCCO1)N1CCCN(c2cccnn2)CC1 (centres undefined),7.12%
9,COC(=O)CCN1CCC(NC(=O)OC(C)(C)C)CC1,50.2%
10,O=C(NCCCn1nc2ccccn2c1=O)Nc1ccc(F)cc1F,-17%
11,CNC(=O)[C@H]1C[C@@H]2CN(S(=O)(=O)c3ccc(C)c(F)c3)C[C@@H]2N1C,0.542%
12,CCN1CCN(C(=O)NCc2cccnc2-n2cccn2)CC1,33.8%
13,O=S(=O)(c1cc(F)ccc1N1CC(n2cccn2)C1)C(F)(F)F,26.8%
14,CSCCC(NC(N)=O)C(=O)Nc1ccc(-n2cccn2)nc1 (centres undefined),1.79%
15,COCCN1C(=O)CC(c2cccnc2)C12CCN(C(=O)C1CC1)CC2 (centres undefined),24%
16,CCc1c(C)n(CCOC)c2nc3ccccc3n2c1=O,-7.81%
17,CCOCC(O)CN1CCN(C(=O)c2cc(C)ccc2F)CC1 (centres undefined),-59.4%
18,c1cncc(N2CCCn3nnc(CN4CCCCC4)c3C2)c1,70.3%
19,CN(C)S(=O)(=O)N1C[C@H]2CC[C@@H](C1)N(Cc1ccc3[nH]ccc3c1)C2,31.6%
20,O[C@H]1Cc2ccccc2[C@H]1Nc1ncccc1C(F)(F)F,56.3%
21,Cc1cnc(CN2CCC(N(C)Cc3noc(C4CC4)n3)C2)o1 (centres undefined),33.3%
22,CSCCC(=O)N1CCCC(c2ncc[nH]2)C1 (centres undefined),-8.66%

row,Compound,INHIBITION
1,CCc1nn(C)c(Cl)c1CN1CCN(c2ccc(Cl)nn2)CC1,66.6%
2,CCCC(C)CN1CCC(n2cc(C3CCCC3)nn2)CC1 (centres undefined),61.1%
3,O=C1CC2(CCN(C(=O)c3ccccn3)CC2)Oc2c(Cl)cc(Cl)cc21,4.57%
4,CC(C)CNC(=O)Nc1ccc(CN2CCOC2=O)cc1,23.2%
5,CC(C)CCN1CCc2[nH]nc(C(=O)N3CCCC3C)c2C1 (centres undefined),2.58%
6,O=C(Cc1cccs1)N1C[C@H]2CN(CC3CCCO3)CC[C@H]2C1 (some centres undefined),30.3%
7,CC(C)Nc1ncnc2c1CCN(C(=O)Cc1ccccn1)CC2,8.69%
8,CCNc1cc2c(nn1)CCN(C(=O)Cc1ccc(C)s1)C2,37.4%
9,O=C(CCCc1ccccc1)N1CCC(Nc2cccnn2)CC1,-6.44%
10,Fc1ccc(CN2CC[C@H]3O[C@@H](COCc4cccnc4)CC[C@H]32)cc1,39.2%
11,COc1ccc(OC)c(CNC2CCCc3nc(N(C)C)ncc32)c1 (centres undefined),37.6%
12,O=C(Cc1n[nH]c(-c2cncc(Br)c2)n1)NCc1ccccn1,22.5%
13,Cc1cc(NC(=O)NCC(O)COc2ccccc2)n(C)n1 (centres undefined),25.365%
14,c1cc(CNCc2ccnc(N3CCCC3)c2)c2c(c1)OCCCO2,98.3%
15,COc1nc2c(cc1C(=O)NCCc1nc3c(s1)CCC3)CCC2,-6.04%
16,CCC(c1ccccc1)N1CCN(C(=O)c2cc(C(N)=O)c[nH]2)CC1 (centres undefined),-23.1%
17,CCCn1ncc(CN2CCCC(C(=O)c3ccc(SC)cc3)C2)c1C (centres undefined),83.9%
18,Cc1ccc(CN2CCOCC2c2[nH]ncc2C)cn1 (centres undefined),13.635%
19,O=C(c1ccoc1)N1CCO[C@]2(CCC[C@H]2COCc2cccnc2)C1,-34.7%
20,Cc1ccc(Oc2ncccc2CNC(=O)NC2CCCCC2)cn1,19.4%
21,CCCOC1CCCN(c2ncnc3c2CCN(C(=O)C2CC2)C3)C1 (centres undefined),49.9%
22,CCn1cnnc1C1CCN(C(=O)c2ccoc2C)CC1,-5.07%

row,Compound,INHIBITION
1,CCc1nnc2n1CCN(C(=O)c1ccc(C)c(S(N)(=O)=O)c1)C2,36.8%
2,CS(=O)(=O)c1cncnc1C1CCCN(C(=O)Nc2ccc(F)cc2)C1 (centres undefined),-18.555%
3,Cc1ccc(NC(=O)c2cnc(N3CCN(C)CC3)nc2C)cc1C,43.8%
4,CC(C)CCN1Cc2c(C(=O)N3CCCC3)nn(C)c2C1,60%
5,COc1ccc(CN2C[C@H]3CC[C@@H](C2)N(S(C)(=O)=O)C3)cc1,15.7%
6,COCCn1ccc(NC(=O)Nc2ccc(C(N)=O)c(F)c2)n1,11.1%
7,N#Cc1c(N)nc2c(c1-c1c[nH]nc1C1CCCCC1)COCC2,11.5%
8,O=C(O)C1(Oc2ccc3c(c2)OCO3)CCN(C2CCOCC2)CC1,31.9%
9,Cc1ccc(C)c(S(=O)(=O)NC(=O)c2cccc3c2OCCO3)c1,68.8%
10,CN1CCN(Cc2nnc(C3CCN(C4CCCCC4)CC3)n2C)CC1,-10.9%
11,CC(C)n1cc(C(=O)NCCc2cn3ccsc3n2)cn1,8.48%
12,Cn1ccnc1CN1CCC2(CC(=O)N(c3cncnc3)C2)C1 (centres undefined),33.5%
13,Cc1cnn(CC2CN(CC(=O)Nc3c(C)nn(C)c3C)CCO2)c1 (centres undefined),26.4%
14,C[C@H](C(=O)N1Cc2ccccc2CC2(CCCN2C)C1)c1ccccc1 (some centres undefined),51.6%
15,CCN(C)S(=O)(=O)c1ccc(Cl)cc1C#N,33.2%
16,CCn1nc(C)c2c1cnn2CCNS(=O)(=O)c1ccccc1,-22.2%
17,c1ccc(C(CC2CN(Cc3c[nH]cn3)CCO2)c2ccccc2)cc1 (centres undefined),72.1%
18,CCc1nc(CN(C)C2CCCN(c3cccnn3)C2)no1 (centres undefined),14.1%
19,O=C(Nc1cnccn1)[C@@H]1CC[C@@H]2[C@@H](CCN2Cc2nccs2)O1,43.4%
20,CC(=O)N1CCC2(CC1)C(=O)N(c1ccc(C)nc1)CCN2CC(C)C,60%
21,CS(=O)(=O)C1(C(=O)NC2CCc3nccn3C2)CCCC1 (centres undefined),74.8%
